# Vc quorum ag-1 – inducers of Vibrio cholerae quorum light production without autoinducers, primary screen, BH1578 luxS cqsA deficient, single point; V. cholerae BH1578 lux reporter, luminescence, 6 h; activation, % at 18.7 µM; hit rate 0.16% among 350,000; AID 588436, 2011; in the data active means activation mostly above about 9.7%, no sharp cut-off
# PrPC TRFRET – inhibitors of human cell surface prion protein PrPC, primary screen, cell-based, TR-FRET | TR-FRET read-out | inhibition, % at 13.8 µM | hit rate 0.43% among 370,000; in the data active means inhibition above about 24%; further: 0% = median of the test wells and 100% = reference compound wells
# SARS 3CLpro inh – SARS-CoV 3CLpro protease inhibitors, primary screen, biochemical, quenched FRET; Replicase polyprotein 1ab (Severe acute respiratory syndrome coronavirus), P0C6X7; recombinant SARS-CoV 3CLpro, quenched FRET peptide cleavage; inhibition, % at 6 µM; hit rate 0.14% among 290,000; AID 1706, 2009; in the data active means inhibition above about 12%
# PriA SSB inh – inhibitors of Klebsiella pneumoniae PriA binding to SSB C-terminal tail, primary screen, biochemical, AlphaScreen | PriA–SSB C-terminal tail interaction (Klebsiella pneumoniae) | AlphaScreen SSBct-PriA binding, biotinylated peptide | inhibition, % at 33 µM | hit rate 0.6% among 430,000; in the data active means inhibition mostly above about 37%, no sharp cut-off; inactive means mostly below about 20%;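 further: plate controls were negative control peptide for no effect and reference peptide for full effect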
# PrP UTR inh – inhibition of PrP 5' UTR reporter expression. cell-based PrP 5' UTR mRNA reporter, plate reader. inhibition, % (concentration not given with the values). hit rate 0.35% among 340,000. AID 488862, 2010; in the data active means inhibition above about 52%; further: 0 = median of the neutral control wells
# PfHsp40 rescue – rescue of yeast from PfHsp40 toxicity, primary screen, S. cerevisiae, ATP luminescence. S. cerevisiae expressing PfHsp40, growth rescue. growth rescue, % at 12.5 µM. hit rate 0.68% among 340,000. AID 504582, 2011; in the data active means growth rescue above about 28%, passing the limit was not always enough;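 further: yeast W303a lacking pdr1 and pdr3 grown in galactose medium; growth measured after three days at 30 °C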
# Vc quorum ag-2 – V. cholerae lux activation without autoinducers – BH1578 luxS cqsA deficient, cherry-pick, plate reader, dose response; V. cholerae BH1578 lux reporter, luminescence, 6 h; shares compounds with Vc quorum ag-1; activation, % at 50 µM; 620 tested, under 10 active; call rule not given here
# PrPC TRFRET cf – confirmation of inhibitors of cell surface human prion protein, confirmation, cell-based, TR-FRET. shares compounds with PrPC TRFRET. inhibition, % at 13.8 µM. hit rate 65% among 1,500. cell surface PrPC level. AID 743200, 2013; in the data active means inhibition above about 25%
# LD9 cytotox – cytotoxicity in LD9 cells, cytotoxicity control for cell surface PrPc inhibitor project, cell-based, luminescence, high throughput. shares compounds with PrPC TRFRET. luminescence viability. inhibition, % at 13.8 µM. hit rate 29% among 1,500. AID 743201, 2013; in the data active means inhibition above about 9.5%
# * hit, by the source's call; i = inactive; ? = inconclusive; . = not tested or not shown. Most compounds without a hit are left out; they make up all but 1.6% or so of the library.
SMILES,Vc quorum ag-1,PrPC TRFRET,SARS 3CLpro inh,PriA SSB inh,PrP UTR inh,PfHsp40 rescue,PrPC TRFRET cf,LD9 cytotox,others
CCOCc1nc(N)nc(N)c1-c1cccc(Cl)c1,i,26*,.,.,.,.,-2,2,
Cc1cc2ccccc2n1CCNC(=O)C(C)(C)C,-1,39*,.,10,-2,1,12,-3,
COc1ccc(OCC(=O)NC2CCCN(Cc3ccc(Cl)cc3)C2)cc1 (stereo unspecified),.,9,0,0,-11,-1,.,.,Vc quorum ag-2=i
Cc1ccc(NN=C(C#N)C(N)=S)cc1C,.,.,.,15,.,.,.,.,
COc1cccc(OC)c1C(=O)NCc1sc2nc(-c3ccc(F)cc3)cn2c1C,.,.,.,-10,.,.,.,.,
CC(C)Nc1ncnc2ccc(Br)cc12,i,25*,-4,-6,-5,0,34*,5,
NC(=O)CSc1nnc2n(-c3ccccc3)c(=O)c3c4c(sc3n12)CCCCC4,-10,51*,3,-13,-18,1,86*,-5,
C=Cc1cc2c(cc1O)CCC1C2CCC2(C)C(O)CCC12 (stereo unspecified),.,29*,.,-11,-26,?,11,-4,
O=S(=O)(c1ccc(Cl)s1)N1CC(c2nc(-c3cnccn3)no2)C1,.,.,.,-17,.,.,.,.,
CC(=O)N1CCC(C(=O)NC2CCCc3c2cnn3-c2cc(F)cc(F)c2)CC1 (stereo unspecified),i,85*,-4,-18,14,0,0,-6,
CSc1cccc(NC(=O)CN2C(=O)CC(c3ccccc3)=Nc3ccccc32)c1,.,.,.,5,.,.,.,.,
COc1cc2cc(Br)cc(Br)c2nc1C,-7,63*,-2,-57,-6,2,89*,-3,
Cc1ccccc1-c1n[nH]c(=S)o1,0,63*,-3,2,-12,-2,72*,-3,
O=C1C(=O)N(CCCn2ccnc2)C(c2ccc(Cl)cc2)/C1=C(\O)c1ccc2c(c1)OCCO2 (stereo unspecified),0,32*,-5,.,-12,2,12,-4,
Nc1nc2cc3c(cc2s1)OCO3,.,.,.,5,.,.,.,.,
O=C(O)CNc1ncnc2nc[nH]c12,.,.,.,-10,.,.,.,.,
Nc1nonc1C(=O)NCCN=Cc1ccccc1O,.,4,2,-11,-7,-1,.,.,
Nc1nc(-c2ccc(-c3ccccc3)cc2)cs1,1,4,4,14,-75,-1,.,.,
COc1cc(C(=O)NC2CCCCN(Cc3cccc(C(F)(F)F)c3)C2=O)cc(OC)c1OC (stereo unspecified),.,49*,.,.,.,.,8,-7,
Cn1c(SCc2cnc(-c3ccccc3)s2)nnc1C1COc2ccccc2O1 (stereo unspecified),27*,3,2,-15,-9,2,.,.,Vc quorum ag-2=31
O=C(NCCCc1ccccc1)NCCCN1CCN(c2ccccc2)CC1,.,.,.,7,.,.,.,.,
COc1ccc(NC(=O)c2cc(S(=O)(=O)N(C)C)ccc2N2CCCC2)cc1Cl,0,24*,-3,-6,-19,2,21,-6,
O=C(NC(=S)Nc1ccccc1N1CCOCC1)c1ccc([N+](=O)[O-])cc1,-3,-2,5,-9,-18,-2,.,.,
CN(C)C(=S)Nc1ccc2nc(-c3ccccn3)c(-c3ccccn3)nc2c1,.,.,.,35,.,.,.,.,
COC(=O)Cc1c(C)c2ccc(OCC(=O)N3CCCC3)c(C)c2oc1=O,0,28*,-3,-8,-3,0,28*,-5,
SMILES,Vc quorum ag-1,PrPC TRFRET,SARS 3CLpro inh,PriA SSB inh,PrP UTR inh,PfHsp40 rescue,PrPC TRFRET cf,LD9 cytotox,others
CCC(C)NC(=O)CCC(=O)OC1O[C@H]2OC3(C)CC[C@H]4[C@H](C)CCC(C1C)C24OO3 (stereo partly specified),i,28*,3,1,-21,101*,31*,21*,
CC(C)c1ccc(OCC(=O)NC2CCCC2)cc1,.,4,-5,-19,-9,1,.,.,Vc quorum ag-2=i
CCc1ccc(NC(=O)C(C)Sc2nc(-c3ccco3)c(C#N)c(=O)[nH]2)cc1 (stereo unspecified),0,28*,3,-2,-2,0,16,-9,
O=C(COc1ccc2ccccc2c1Br)NC(=S)Nc1cccc(CO)c1,0,61*,1,-13,-37,6,66*,-8,
Cc1ccc(NC(=O)c2c(C(F)(F)F)nn(C)c2SCc2cccc(C(F)(F)F)c2)cc1C,i,30*,-8,-9,-12,1,25*,9.4*,
Cc1ccc(C)c(NC(=O)c2cc3ccccc3o2)c1,0,7,0,-19,-50,1,.,.,
COc1ccc2c(c1)-c1nc(N)sc1CC2,-1,1,1,13,12,-1,.,.,
CCOP(=S)(OCC)Oc1ccc2c(C)c(Cl)c(=O)oc2c1,0,68*,.,-8,.,.,37*,1,
O=C(NC(NC(=S)Nc1ccccc1Cl)C(Cl)(Cl)Cl)c1cccc(Cl)c1 (stereo unspecified),-2,25*,6,-9,-22,0,40*,11*,
O=S(=O)(Nc1ccncc1)c1cc(Cl)c(Cl)cc1Cl,i,43*,5,-13,-12,-2,8,-4,
O=C(COc1cccc2cccnc12)Nc1cccc(S(=O)(=O)N2CCCC2)c1,1,31*,.,-3,3,0,5,0,
Cc1cc(Br)c(OCc2ccc(C(=O)N/N=C/c3ccc[nH]3)cc2)c(Br)c1,0,26*,.,.,36,0,52*,65*,
O=C(c1cc(-c2cccs2)nn1-c1ccccc1)N1CCN(S(=O)(=O)c2ccccc2)CC1,14,-7,.,1,1,0,.,.,Vc quorum ag-2=0
O=C(NCc1n[nH]c(=S)n1-c1ccccc1Cl)c1cccc2ccccc12,.,.,.,2,.,.,.,.,
O=C(NC[C@]1(O)CCc2ccccc2C1)c1nc2ccccc2s1,.,.,.,-6,.,.,.,.,
COc1ccc(-c2nc3ccc(Br)cn3c2Cc2cccc(F)c2)cc1OC,.,36*,.,.,.,.,65*,-8,
COc1ccccc1NC(=S)NCc1ccc2c(c1)cc(C)n2C,i,50*,4,88*,-16,1,7,-10,
